Mcl1 Bid PPI: Mcl-1/Bid interaction inhibition; 0.97% of 220,000 active; Q07820; AID 1021; TR-FRET Mcl-1/Bid-Dy647 peptide binding, 1536-well; inhibition, % at 21.7 µM;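 active = compounds that cut the binding signal by more than half at the single screening dose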;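 note: His-tagged Mcl-1 with europium anti-His antibody binding Bid BH3 peptide; 0% = Mcl-1 plus peptide wells and 100% = peptide-only wells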
Target sequence (Q07820 whole entry, looked up): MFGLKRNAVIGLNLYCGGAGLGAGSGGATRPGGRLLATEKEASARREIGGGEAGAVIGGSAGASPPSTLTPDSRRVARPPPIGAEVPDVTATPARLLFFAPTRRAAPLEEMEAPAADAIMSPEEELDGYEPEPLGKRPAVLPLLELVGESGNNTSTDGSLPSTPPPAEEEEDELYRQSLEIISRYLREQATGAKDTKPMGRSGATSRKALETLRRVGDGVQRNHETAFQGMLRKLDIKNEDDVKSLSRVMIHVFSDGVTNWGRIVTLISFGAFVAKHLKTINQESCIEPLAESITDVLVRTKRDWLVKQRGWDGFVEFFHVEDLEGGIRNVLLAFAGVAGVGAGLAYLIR
Mcl1-Noxa inh: Mcl-1/Noxa interaction inhibition | TR-FRET Mcl-1/Noxa peptide binding, 2 h | inhibition, % at 21.7 µM | 1.5% of 220,000 active | AID 1022;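 active = compounds that cut the protein-peptide binding signal by more than 50% relative to plate controls in a single-dose test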;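 note: His-tagged Mcl-1 with rhodamine Noxa BH3 peptide and terbium anti-His antibody; 0% = Mcl-1 plus Noxa peptide wells and 100% = peptide-only wells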
MCL1 BIM primary: MCL1-BIM-BH3 interaction inhibition (human); GST-MCL1 / FITC-Bim-BH3 fluorescence polarization; inhibition, % at 10.9 µM; 0.68% of 320,000 active; AID 2057;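 active = inhibition above the mean inhibition of all tested compounds plus 3 SD, set per campaign, cut at about 40% in these data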;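 note: 0% = DMSO wells and 100% = unlabeled Bim-BH3 peptide control; higher means more loss of mP so more displacement of Bim peptide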
Bim-Mcl-1: inhibitors of Bim-Mcl-1 interaction, human; 0.1% of 190,000 active; inhibition, % at 10 µM; Q07820; Bead-based flow cytometry, Bim peptide-Mcl-1 binding; in the data active = inhibition above about 40%;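 note: 0% = no compound tracer wells and 100% = peptide blocker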
* marks the source's active call; other numbers are inactive results; x = not tested or not shown. An excerpt weighted towards active compounds, which were near 2% of everything screened.

SMILES	Mcl1 Bid PPI	Mcl1-Noxa inh	MCL1 BIM primary	Bim-Mcl-1
CCCCNC(=O)Nc1nnc(-c2ccccc2)o1	59.1*	10.1	8.0	2.0
CC(=O)Nc1nc2n(n1)C(c1ccc(F)cc1)C=C(c1ccccc1)N2 (stereo unspecified)	-26.0	12.7	46.8*	-2.0
O=C(c1ccc(S(=O)(=O)N2CCCC2)cc1)N1CCCCC1	x	x	12.3	x
Brc1ccc(C2Nc3cccc4cccc(c34)N2)s1	-13.1	100.0*	5.4	0.0
CC(C)Oc1ccc(C(=O)Nc2ccc3c(c2)n(C)c(=O)n3C)cc1	x	x	0.1	x
O=C(COC(=O)CC1CCCC1)Nc1ccccc1[N+](=O)[O-]	x	x	8.2	x
Cc1ccc(NC(=S)Nc2cccc(-c3n[nH]c(=S)o3)c2)cc1	-18.1	58.6*	0.0	x
CC(NC(=O)c1ccccc1)C(=O)OCC(=O)c1c(N)n(C)c(=O)n(C)c1=O (stereo unspecified)	x	x	-6.6	x
CCOC(=O)c1cc2c(=O)n3ccccc3nc2n(Cc2ccco2)c1=NC(=O)c1cccnc1	-71.1	50.8*	18.2	3.0
N#Cc1cccc(S(=O)(=O)NCC(=O)OCC(=O)NCc2ccccc2)c1	x	x	1.2	x
Cc1ccc(/C=N/NC(=O)c2cccc(S(=O)(=O)N3CCOCC3)c2)o1	-27.2	19.6	3.8	0.0
CCN(CC)c1ccc(Nc2nc(N3CCOCC3)c3ccccc3n2)cc1	21.8	54.1*	23.0	3.0
CC(C(=O)Nc1ccc([N+](=O)[O-])cc1)N1CCN(C/C=C/c2ccccc2)CC1 (stereo unspecified)	-26.2	12.3	0.0	41.0*
CCOC(=O)c1c(NC(=O)c2ccccc2)sc2c(O)c(CN(CC)CC)ccc12	20.8	58.7*	3.7	0.0
O=C(COc1ccc2ccccc2c1)NNC(=O)c1ccc([N+](=O)[O-])cc1	12.4	82.4*	-3.8	-3.0
Cc1ccc(-c2cc(C(=O)NCCCn3ccnc3)c3cc(Br)ccc3n2)o1	33.7	75.9*	34.0	0.0
O=C1C2CC=C(Cl)CC2C(=O)N1CCc1ccccc1 (stereo unspecified)	-7.3	36.6	40.7*	0.0
COc1ccc(NC(=O)CSc2nnnn2-c2ccccc2OC)c(OC)c1	x	x	-7.3	x
Cc1ccc(O)c(N=Cc2cc(Cc3ccccc3)cc([N+](=O)[O-])c2O)c1	-89.4	55.8*	x	-1.0
CC(=O)c1ccc(NC(=S)NN2C(C)CCCC2C)cc1 (stereo unspecified)	6.3	9.2	7.2	0.0
N=C1S/C(=C\c2ccco2)C(=O)N1c1nccs1	-71.7	14.4	22.8	-2.0
COc1ccc(S(=O)(=O)N(C)C)cc1NC(=O)CCNC(=O)c1ccco1	x	x	5.4	x
Cc1ccc(C2C3=C(CCCC3=O)Nc3[nH]c(=S)[nH]c(=O)c32)cc1 (stereo unspecified)	-17.2	12.3	-3.3	-2.0
Cc1ccc(C2OC34CCCCCC3C(C#N)(C(=N)O4)C2(C#N)C#N)cc1 (stereo unspecified)	-10.4	26.2	30.0	-2.0
Cc1cc(C)c2c(=O)[nH]c(SCC(=O)c3ccc(F)c(C)c3)nc2n1	58.9*	-225.4	-3.7	-6.0
SMILES	Mcl1 Bid PPI	Mcl1-Noxa inh	MCL1 BIM primary	Bim-Mcl-1
COc1cccc(/C=N/n2c(N)c(S(=O)(=O)c3cccs3)c3nc4ccccc4nc32)c1OC	11.9	8.8	2.8	-2.0
CC(=O)Oc1cccc(/C=c2\sc3nc(-c4ccco4)nn3c2=O)c1	-30.1	28.8	25.0	-4.0
CCOC(=O)[C@H]1[C@H]2COc3ccc(Cl)cc3[C@@H]2N2C(=O)CN(C)C(=O)[C@@]12C	x	x	-5.6	x
COc1ccc(CNCC(=O)Nc2sccc2C#N)cc1	28.2	52.6*	-0.8	-4.0
COc1ccc(-n2c(N)c(C(=O)NCc3ccco3)c3nc4ccccc4nc32)cc1	-11.5	57.9*	-6.3	3.0
CC(C)c1nc2sc3c(=O)[nH]c(=S)[nH]c3c2c2c1CCCC2	-172.1	57.2*	7.1	x
COc1ccccc1N1CCN(CC(=O)c2c[nH]c3ccccc23)CC1	-56.8	-14.5	-10.8	x
[O-]c1c[n+](-c2ccc(-[n+]3cc([O-])on3)cc2)no1	-29.6	56.7*	22.6	3.0
Cc1ccc(C2C(C#N)=C(N)Oc3cc4c(cc32)OCO4)cc1 (stereo unspecified)	-26.1	17.4	-6.0	-2.0
COc1cc(C(=O)NCC2(N(C)C)CCCCC2)ccc1OCc1ccccc1	x	x	-4.6	x
COc1ccc(-c2nc(CS(=O)(=O)CC(=O)NCc3ccccc3OC)c(C)o2)cc1	x	x	-6.8	x
CN(C)c1ccc(/C=C/c2ccc3c4ccccc4ccc3[n+]2-c2ccccc2)cc1	-61.4	84.2*	x	0.0
C#CCOCCOCCOCCNc1nc(N2CCN(C(=O)[C@H](CCCCN)n3cc(CCCC)nn3)CC2)nc(N2CCN(C(=O)[C@H](Cc3ccc(O)cc3)n3cc(CCO)nn3)CC2)n1	56.6*	45.4	14.6	-1.0
Cc1cccc(NC(=O)CN2C(=O)N/C(=C/c3cc(C)n(-c4ccncc4)c3C)C2=O)c1	81.0*	36.6	2.8	-3.0
CCc1nnc(NC(=O)c2cc(-c3ccc(C)o3)nc3ccccc23)s1	x	x	13.1	x
